Data taken from ChEMBL document CHEMBL4888484, “Replenishing the malaria drug discovery pipeline: Screening and hit evaluation of the MMV Hit Generation Library 1 (HGL1) against asexual blood stage Plasmodium falciparum ,using a nano luciferase reporter read-out” (2022).
The campaign covered roughly 150,000 compounds. About 540 (0.36%) showed an effect of 50% or more. The list comes from a sample in which strong results are over-represented; it also holds similar structures and randomly drawn compounds.

These compounds were tested on Plasmodium falciparum (assay: Primary screen in NF54 nanoGlo assay, in single point, at 2uM, 72h; a lower Z score goes with more inhibition). Conditions: timepoint 72 hour.
Assay type: functional, Erythrocyte

SMILES | % Inhibition [%] | Z score
Cc1ccsc1-c1noc([C@@H]2COCCN2C)n1 | 87 | -14.98
Cc1nc(-c2ccccc2)cc(N2CCN(CCc3ccccc3)CC2)n1 | 0 | 0
O=c1c2cc(F)ccc2c(Br)cn1CC1(CO)COC1 | 20 | -2.48
Cc1cccc(CN(CC2CCN(C3Cc4ccccc4C3)CC2)C[C@H]2CCCO2)n1 | -1 | 0.18
CC(C)c1cc(=O)[nH]c(-n2nc(C3CC3)cc2NC(=O)Cc2ccc(Cl)cc2)n1 | 74 | -12.5
CCn1c(CN2CCCC2)nc2cc(S(=O)(=O)N3CCCCC3)ccc21 | -46 | 5.44
O=c1nc2n(nc1-c1ccc(F)cc1)C1(CCCC1)Nc1ccccc1-2 | -9 | 0.98
CCCCN(CC)CCNC(=O)C1CCN(C2=NS(=O)(=O)C(c3ccc(OC)cc3)=C2C)CC1 | 57 | -3.61
O=C(Nc1cccc2ccccc12)C1CCN(c2cc(-c3ccc(F)cc3)ncn2)CC1 | -2 | 0.24
Cc1ccsc1CNc1ccccc1C(=O)NCc1ncc[nH]1 | 2 | -0.38
CC(C)n1ccnc1[C@H]1CCCN(C(=O)c2cnc3c(c2)CCCC3)C1 | 3 | -0.26
CC(C)c1ccc(CCCNS(N)(=O)=O)cc1 | 7 | -0.97
O=C1NCCN1CCN1CCc2[nH]ncc2C1 | -10 | 1.34
COc1c[nH]c(C(=O)NC2CCN(Cc3ccccc3)CC2)cc1=O | 60 | -7.68
Nc1ncnc(NCCc2ccccc2)n1 | 2 | -0.24
CCCC(C)NC(=O)C(C)NC1CCN(C(C)=O)CC1CC (centres undefined) | -2 | 0.22
C=CCN1C(=O)OC(C)(CCC=C(C)C)C1(C)O (centres undefined) | 76 | -1.64
Cc1ccc(C)c(-c2cnn(CC3CC3)c2)c1 | 0 | 0.02
CCC(=O)Nc1ccc(Oc2c(C)c(C(=O)O)nn2-c2ccccc2CC)c(S(=O)(=O)NCC(C)C)c1 | 97 | -9.77
C[C@@H](C(=O)Nc1ccc(F)cc1)N1CCC(NS(=O)(=O)c2cccs2)CC1 | 32 | -3.04
CCOc1cccc2c1OC[C@@H](C(=O)N1CCCS1(=O)=O)C2 | -7 | 1.2

SMILES | % Inhibition [%] | Z score
Cc1cccc(-c2noc(N3CCOCC3)c2CN(C(=O)CC(C)C)C2CC2)c1 | -12 | 1.29
CCOC(=O)c1cn(CCc2c[nH]cn2)cc(Oc2ccccc2)c1=O | 0 | -0.09
Cc1ccc(NC(=O)N2CC[C@H](N3CCN(C)CC3)[C@H](CCC(=O)O)C2)c(C)c1 | 16 | -2.12
Cc1c(C(=O)NC2CCN(c3ccc(=O)n(C)n3)CC2)cc(-c2ccc(F)cc2)n1C | -5 | 0.6
Nc1nnc(N[C@H]2COc3ccccc32)[nH]1 | 0 | 0.03
CN(C)c1ccc(NC(=O)C2(N(Cc3ccccc3)C(=O)Cn3nnc4ccccc43)CCCCC2)cc1 | 51 | 0.77
CCOC1CC(NCc2c[nH]nc2-c2cccnc2)C12CCC2 (centres undefined) | -10 | 1.18
COc1ccc(CNC(=O)CCc2c(C)nn(-c3ccc4nnc(C)n4n3)c2C)c(OC)c1 | 5 | -0.63
CC(C)(C)n1cnc(C(=O)N2CCCC23CCCCC3)n1 | 0 | -0.06
CCn1c(-c2cc(NC(=O)c3ccncc3)[nH]n2)cc2ccc(OC)cc21 | 34 | -3.83
O=C(NC1CCc2[nH]cnc2C1)N[C@@H]1CCCc2ccccc21 (some centres undefined) | 4 | -0.51
CCc1nc2c(c(OC3CCN(C(=O)c4ccn(CC)n4)CC3)n1)CCOCC2 | -11 | 1.12
Cc1cc(C)cc(NC(=O)C23CCC(C)(C(=O)C2=O)C3(C)C)c1 (centres undefined) | 9 | -1.39
CCc1ncnc(N2CC[C@H](Cc3nnn[nH]3)C2)c1F | -13 | 1.77
COc1ccc2c(c1)C(=O)N(Cc1ccccc1)C(=O)C2(C)C | -10 | 1.06
O=C(c1cccc(-n2cnnn2)c1)N1CCN(C(c2ccccc2)c2ccccc2)CC1 | 10 | -1.28
O=C(O)[C@H]1CCCN(C2CCN(Cc3ccccc3)CC2)C1 | -13 | 1.5
Nc1ccc(C2(c3ccc(N)cc3)c3ccccc3C(=O)c3ccccc32)cc1 | 18 | -2.61
CC(C)n1cc(C(=O)N(CCOc2ccc(Cl)cc2)Cc2ccco2)cn1 | -9 | 1.28
CCC(=O)N1c2ncnn2C(c2ccc(C)cc2)CC1c1ccccc1 (centres undefined) | 3 | -0.41
COc1nc(N[C@H]2CCCN(C)C2)ncc1F | 3 | -0.5
